In PubChem BioAssay:
Activity calls are given as the source filed them.

Assays:
Albumin (Bos taurus) = Albumin (Bos taurus) (UniProt P02769); assay: compounds binding labelled BSA control protein – biochemical, small-molecule microarray, Alexa647 label, 635/667 nm fluorescence, artefact control for SMM control protein annotation, profiling panel (AID 1118); conditions: BSA-A647 binding, fluorescence 635 nm, higher = more signal;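 also: score merges 667 nm emission intensity and signal-to-noise per printed compound spot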
Sequence of Albumin (Bos taurus) (P02769 whole entry, looked up): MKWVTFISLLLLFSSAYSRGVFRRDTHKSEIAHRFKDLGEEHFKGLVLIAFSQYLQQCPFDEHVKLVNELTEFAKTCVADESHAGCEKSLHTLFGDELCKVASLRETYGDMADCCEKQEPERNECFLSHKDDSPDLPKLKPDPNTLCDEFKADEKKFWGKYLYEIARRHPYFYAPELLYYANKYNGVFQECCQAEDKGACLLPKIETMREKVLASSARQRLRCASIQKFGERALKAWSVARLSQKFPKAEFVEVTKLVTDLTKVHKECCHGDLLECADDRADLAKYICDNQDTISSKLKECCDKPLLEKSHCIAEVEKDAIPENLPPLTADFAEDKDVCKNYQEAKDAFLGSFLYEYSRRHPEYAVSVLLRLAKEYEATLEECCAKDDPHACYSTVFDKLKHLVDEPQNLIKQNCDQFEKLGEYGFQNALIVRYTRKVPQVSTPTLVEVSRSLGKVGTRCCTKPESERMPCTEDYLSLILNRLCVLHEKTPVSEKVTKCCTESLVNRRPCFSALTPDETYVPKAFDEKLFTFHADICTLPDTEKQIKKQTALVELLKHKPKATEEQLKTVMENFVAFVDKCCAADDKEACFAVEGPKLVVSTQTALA

[1] = probe aXIP binding to arrayed compounds – biochemical, NeuroSMM set, 635/667 nm fluorescence, primary screen (AID 1119); conditions: small-molecule microarray, higher = more signal, called active from +8 up or from −8 down;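 also: probe is the protein aXip251-270 applied at 1 µg/mL to compound-printed slides; binding of probe to printed compounds measured as 667 nm fluorescence plus signal to noise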
[2] = probe aNOTCH3 binding on compound microarray – biochemical, small-molecule microarray, 635/667 nm fluorescence, primary screen (AID 1120); conditions: higher = more signal;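 also: probe is a biotin-tagged antibody raised against NOTCH3 rather than NOTCH3 protein; score merges spot fluorescence near 667 nm with spot signal to noise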
[3] = probe aNOTCH2 binding on compound microarray – biochemical, small-molecule microarray, 635/667 nm fluorescence, primary screen (AID 1121); conditions: higher = more signal;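 also: score merges feature fluorescence read at 667 nm with its signal to noise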
[4] = molecular target: Carbonic anhydrase 2 (Homo sapiens) (UniProt P00918); assay: compounds binding carbonic anhydrase 2 – biochemical, small-molecule microarray, Alexa647-labelled CAII, profiling panel (AID 1122); conditions: CAII-A647 binding fluorescence, higher = more signal
[5] = COS7 lysate on small-molecule microarray, probe aHis, 635 nm (AID 1123); conditions: COS7 cell lysate, fluorescence, higher = more signal;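 also: z-score combines 667nm fluorescence intensity with signal-to-noise per printed compound spot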
[6] = probe aLAP1 signal on lysate-treated microarray – cell lysate, small-molecule microarray, COS7 lysate, primary screen (AID 1124); conditions: probe aLAP1, fluorescence, higher = more signal;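 also: lysate comes from COS7 cells expressing LAP1 and is applied at 0.3 µg/mL; score merges spot fluorescence near 667 nm with signal-to-noise over triplicate slides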
Sam68 (KHDRBS1) = assay: compounds binding KHDRBS1 protein – biochemical, small-molecule microarray, 635 nm fluorescence, primary screen (AID 1125); conditions: higher = more signal;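 also: score merges 667 nm channel intensity with signal to noise over triplicate slides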
[7] = test system: Chordin-like protein 2 (CHRDL2); assay: compounds binding chordin-like 2 – biochemical, small-molecule microarray, 635 nm fluorescence, primary screen (AID 1126); conditions: fluorescence 635 nm, higher = more signal;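 also: printed compound slides probed with Chrdl2 protein at 4 µg/mL for 1 h at 4 C; score merges 667 nm emission intensity with signal to noise over three replicate slides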
[8] = molecular target: Concanavalin-A (Canavalia ensiformis) (UniProt P02866); assay: compounds binding concanavalin A lectin – biochemical, small-molecule microarray, Alexa647 label, 635 nm, artefact control for SMM control protein annotation, primary screen (AID 1127); conditions: ConA-A647 binding fluorescence, higher = more signal;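 also: z combines 667 nm emission intensity with signal-to-noise across three replicate slides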
Sequence of Concanavalin-A (Canavalia ensiformis) (P02866 whole entry, looked up): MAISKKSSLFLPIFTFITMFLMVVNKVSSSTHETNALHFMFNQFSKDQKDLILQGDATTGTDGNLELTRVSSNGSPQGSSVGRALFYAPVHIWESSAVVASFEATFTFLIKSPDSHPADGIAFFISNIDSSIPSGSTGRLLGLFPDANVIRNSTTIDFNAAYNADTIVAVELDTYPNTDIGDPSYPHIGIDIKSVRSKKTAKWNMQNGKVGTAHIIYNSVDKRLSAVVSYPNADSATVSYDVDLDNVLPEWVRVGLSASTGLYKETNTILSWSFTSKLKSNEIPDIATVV

Structure (SMILES) | composite z-score (Albumin (Bos taurus)) | composite Z-score [1] | composite z-score [2] | composite z-score [3] | composite z-score [4] | composite z-score [5] | composite z-score [6] | composite z-score (Sam68 (KHDRBS1)) | composite z-score [7] | composite z-score [8]
CCN1C(=O)[C@@H]2[C@H]3C(=CC[C@@H]2C1=O)C1(OCCCO1)[C@H]1O[C@H]1[C@H]3O | 0.488 | 0.369 (inactive) | 0.162 | -0.0948 | 0.429 | 2.12 | 0.251 | 1.29 | 0.333 | 1
CC(CCN1CCCCc2nc(C)c(C)cc21)=NOC[C@@H](O)COCc1ccco1 | -0.732 | 1.28 (inactive) | 0.149 | -0.137 | -0.297 | -0.964 | -0.125 | 0.428 | 1.63 | -1.26
CCN1C(=O)[C@H]2[C@H]3[C@H](O)[C@H](O)CC(=NNC(=O)OCc4ccc(OC)cc4)[C@@H]3CC[C@H]2C1=O | -0.254 | 0.0958 (inactive) | 0.0945 | -0.0894 | -0.403 | -0.42 | 0.106 | -0.362 | 0.0319 | -0.205
C=C(C)C(=O)OCC1CN2[C@@H](CC[C@@H](C)[C@@H]2c2ccc(Br)cc2)C(=O)O1 (stereo not given in full) | 0.188 | -0.168 (inactive) | 0.0539 | -0.11 | -0.062 | 0.0971 | -0.126 | 0.671 | 0.691 | 0.59
O=C1C[C@@H](O)[C@@H](O)[C@@H]2[C@@H]3C(=O)N(C[C@@H]4CCCO4)C(=O)[C@@H]3CC[C@H]12 | 0.225 | -0.472 (inactive) | 0.0197 | -0.203 | 0.0413 | 0.157 | -0.117 | 0.354 | 0.72 | 0.186
C[C@@H](c1ccccc1)N1C(=O)[C@H]2[C@H]3[C@H](O)[C@H](O)CC(=NOCc4ccccc4)[C@H]3CC[C@H]2C1=O | 0.437 | -0.325 (inactive) | -0.0288 | -0.147 | 0.388 | 0.797 | 0.771 | 1.17 | 0.365 | 0.951
COC(=O)CC=C[C@@H](C)[C@@H](C=NO[C@H](C)c1cn([C@H](CO)Cc2ccccc2)nn1)NS(=O)(=O)c1ccc(C)cc1 | 0.749 | 0.863 (inactive) | 0.0242 | -0.118 | -0.276 | -0.0104 | 0.78 | 0.566 | 0.437 | 0.837
CCOC(=O)[C@H](CC(C)C)NC(=O)CCC1CC(OC(=O)NCc2ccc3c(c2)OCO3)CC2(CCCC(COC(=O)NCC3CCCCC3)O2)O1 (stereo not given in full) | 0.235 | 0.189 (inactive) | 0.31 | -0.207 | 0.368 | 0.636 | 0.244 | 1.32 | 0.567 | 0.512
COC(=O)[C@H](C)NC(=O)CCC1CC(OC(=O)NCc2ccc3c(c2)OCO3)CC2(CCCC(COC(=O)NCC3CCCCC3)O2)O1 (stereo not given in full) | 0.569 | -0.0882 (inactive) | -0.0111 | -0.0947 | 0.234 | 1.19 | -0.111 | 1.29 | 0.435 | 1.05
CC(=O)OC[C@H]1O[C@@H](ON=C(C)CCN2CCCc3nc(C)c(C)cc32)[C@H](OC(C)=O)[C@@H](OC(C)=O)[C@@H]1OC(C)=O | 0.449 | 0.403 (inactive) | -0.0587 | -0.0695 | 0.155 | 0.678 | 0.16 | 1.13 | -0.144 | 1.03
C=CC[C@@H]1C=C[C@H](ON=C(C)CCN2CCc3nc(-c4ccccc4)c(-c4ccccc4)cc3C2)[C@@H](CO)O1 | 0.585 | 0.364 (inactive) | -0.0362 | -0.0995 | 0.1 | 1.6 | -0.0995 | 1.31 | 0.321 | 0.967
CCOC(=O)NN=C1C[C@@H](O)[C@@H](O)[C@@H]2[C@@H]3C(=O)N(C(C)(C)C)C(=O)[C@@H]3CC[C@H]12 | -0.385 | 0.288 (inactive) | 0.0431 | 0.272 | -0.257 | -0.227 | -0.207 | 0.129 | 0.743 | 0.383
C#CCCCON=C1C[C@@H](O)[C@@H](O)[C@@H]2[C@@H]3C(=O)N(c4cccc(Oc5ccccc5)c4)C(=O)[C@@H]3CC[C@H]12 | -0.302 | 1.27 (inactive) | -0.373 | -0.14 | 0.709 | 0.0922 | 0.762 | -0.582 | -0.771 | -0.387
COC(=O)[C@@H]1CC[C@H](C)[C@@H](c2ccc(C)cc2)N1C(=O)c1ccc(C=NO[C@@H]2O[C@H](COC(C)=O)[C@@H](OC(C)=O)[C@H](OC(C)=O)[C@H]2OC(C)=O)cc1 | 0.322 | 0.265 (inactive) | -0.217 | -0.0596 | -0.0477 | 0.234 | 0.116 | 1.05 | 0.452 | 1.01
CC(CCN1CCCc2nc(C)c(C)cc21)=NOC(C)CN1CCCCc2nc(C)c(C)cc21 (stereo not given) | -0.0931 | 1.62 (inactive) | 0.539 | 0.101 | 0.618 | 0.84 | 0.247 | 1.3 | 1.06 | 1.01
COc1cccc([C@H]2Oc3ccc(OC)cc3C(=NOC(C)CN3CCCCc4nc(C)c(C)cc43)[C@@H]2O)c1 (stereo not given in full) | 0.604 | -0.352 (inactive) | 0.0876 | -0.106 | 0.293 | 0.47 | -0.456 | 0.523 | 0.267 | 0.653
CCOC(=O)[C@H](Cc1ccccc1)NC(=O)CCC1CC(OC(=O)NCc2cccc3ccccc23)CC2(CCCC(COC(=O)NCc3ccccc3)O2)O1 (stereo not given in full) | 0.561 | -0.0662 (inactive) | -0.0204 | -0.155 | 0.452 | 1.06 | -0.398 | 0.712 | 0.0223 | 0.649

Structure (SMILES) | composite z-score (Albumin (Bos taurus)) | composite Z-score [1] | composite z-score [2] | composite z-score [3] | composite z-score [4] | composite z-score [5] | composite z-score [6] | composite z-score (Sam68 (KHDRBS1)) | composite z-score [7] | composite z-score [8]
CC(C)=CCCC(C)=CCON=C1C[C@@H](O)[C@@H](O)[C@@H]2[C@@H]3C(=O)N(C(C)(C)C)C(=O)[C@@H]3CC[C@@H]12 | 0.0038 | -0.204 (inactive) | -0.127 | -0.0859 | -0.0211 | -0.13 | -0.0115 | 0.383 | 0.129 | 0.411
CO[C@H]1COC(=O)[C@H](C)NC(=O)[C@@H](C)COC(=O)[C@H]2CCCN2C(=O)CC=C[C@H]1C | -0.74 | -0.533 (inactive) | -0.178 | -0.148 | -0.273 | -0.414 | -0.0354 | 0.476 | 1.17 | -0.229
CCOC(=O)[C@H](Cc1ccccc1)NC(=O)CCC1CC(OC(=O)NCCc2ccc(F)cc2)CC2(CCCC(COC(=O)NCCc3ccc(Cl)cc3)O2)O1 (stereo not given in full) | 0.755 | 0.118 (inactive) | 0.0179 | -0.101 | 0.283 | 1.12 | 0.416 | 1.23 | 0.38 | 1.03
CC(C)CON=C1C[C@@H](O)[C@@H](O)[C@@H]2[C@@H]3C(=O)N(C4CCCCC4)C(=O)[C@@H]3CC[C@@H]12 | 0.401 | -0.0662 (inactive) | -0.178 | -0.177 | 0.389 | 1.73 | -0.499 | 0.158 | -0.329 | 1.01
C[C@@H]1NC(=O)[C@@H](C)COC(=O)[C@H](C)NC(=O)[C@@H](C)COC1=O | 0.591 | -0.152 (inactive) | -0.0339 | -0.0907 | 0.394 | 0.1 | -0.706 | 0.769 | 0.316 | 0.513
O=C1CCCC(C2=CCCCC2=O)C1 (stereo not given) | -0.599 | 0.675 (inactive) | 0.152 | -0.112 | -0.139 | 0.0016 | 0.0781 | -0.532 | 1.06 | -0.719
C#CCCCON=C1C[C@@H](O)[C@@H](O)[C@@H]2[C@@H]3C(=O)N(CCC(=O)OCC)C(=O)[C@@H]3CC[C@H]12 | 0.356 | 0.269 (inactive) | -0.042 | -0.0837 | 0.222 | 0.769 | 0.613 | 1.32 | 0.247 | 1.07
CCOC(=O)[C@H](Cc1ccccc1)NC(=O)CCC1CC(OC(=O)NCCc2ccc(F)cc2)CC2(CCCC(COC(=O)NCCc3ccccc3OC)O2)O1 (stereo not given in full) | 0.667 | -0.449 (inactive) | -0.0984 | -0.14 | 0.303 | 1.46 | 0.854 | 1.12 | 0.405 | 1.09
CO[C@@H]1COC(=O)[C@@H](C)COC(=O)[C@@H](C)NC(=O)CC=C[C@@H]1C | -0.647 | -0.377 (inactive) | -0.16 | -0.208 | -0.425 | -0.566 | 0.262 | 0.0411 | 1.6 | -0.988
CO[C@H]1COC(=O)CC=C[C@H](C)[C@@H](OC)COC(=O)[C@@H](C)NC(=O)CC=C[C@@H]1C | -0.614 | 0.611 (inactive) | -0.173 | -0.169 | -0.581 | -0.629 | 0.304 | -0.0974 | 1.47 | -0.897
CO[C@H]1COC(=O)CC=C[C@@H](C)[C@H](OC)COC(=O)[C@@H]2CCCN2C(=O)CC=C[C@@H]1C | -0.871 | 0.668 (inactive) | -0.0077 | -0.107 | -0.377 | -0.339 | -0.322 | 0.672 | 1.32 | -0.222
CC[C@@H](c1ccccc1)n1c(=O)n2n(c1=O)[C@H]1[C@H](O)[C@@H]3O[C@@H]3C(=NOC[C@@H](O)COCc3ccco3)[C@H]1CC2 | -0.368 | 0.615 (inactive) | -0.232 | -0.133 | 0.04 | -0.997 | -0.955 | -0.758 | 0.726 | -0.757
CO[C@H]1COC(=O)CC=C[C@H](C)[C@@H](OC)COC(=O)[C@@H](C)COC(=O)CC=C[C@@H]1C | -0.93 | 0.793 (inactive) | -0.0647 | -0.146 | -0.535 | -0.25 | -0.145 | -0.132 | 1.51 | -1.85
CCOC(=O)CCN1C(=O)[C@H]2[C@H]3[C@H](O)[C@H](O)CC(=NOCC(C)C)[C@H]3CC[C@H]2C1=O | 0.345 | 0.636 (inactive) | -0.0377 | -0.14 | -0.278 | 0.163 | 0.528 | -0.353 | 0.433 | 0.0589
CCO[C@H](c1cc(OC)cc([N+](=O)[O-])c1OC)[C@H](C)C=CCC(=O)OC | -0.424 | 0.277 (inactive) | -0.0682 | -0.122 | -0.324 | -0.925 | 0.251 | 0.143 | 0.516 | -0.221
CC(=O)O[C@H]1C2=CO[C@H](C)[C@H]3[C@H]4C5=C([C@H](O)[C@H]6O[C@H]6C5=O)[C@H](OC4C)[C@@]23C(=O)[C@@H]2O[C@@H]21 (stereo not given in full) | 0.767 | 0.719 (inactive) | 0.0836 | -0.0357 | 0.357 | 0.249 | 0.228 | 0.583 | 0.0249 | -0.185
